Compound activity from PubChem.
A selection: hits, their analogues and other compounds. The true share with any hit is near 11%.
JMJD2A Tudor – blocks the human JMJD2A Tudor domain. hit rate 4.4% among 390,000. O75164. AlphaScreen JMJD2A-Tudor / H3K4me3 peptide binding. Potency, µM (doses to about 114 µM), inactives show at the highest dose activity change, negative = inhibition, usual class: inhibitors; note: % is set by controls: 0 for no effect and ±100 for the full control effect; nearly all actives have a fitted effect of over 50% in size
HP1b chromo inh – HP1-beta chromodomain-methylated histone interaction inhibition | AID 540317 | Potency, µM (doses to about 114 µM), without a hit: at the highest dose activity change, negative = inhibition, hits mostly inhibitors | hit rate 0.56% among 390,000 | AlphaScreen HP1-beta / biotin-H3K9me3 peptide binding | P83916; note: nearly all actives have a fitted effect of over 70% in size
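HP1-beta protein (50 nM final) preincubated 30 min at room temperature with biotinylated H3(1-18)K9me3 peptide (50 nM) in PBS pH 7.4, 0.01% Tween-20, then compound added for 30 min. AlphaScreen streptavidin donor/nickel chelate acceptor beads (10 ug/mL final), 30 min dark, luminescence read.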
L3MBTL1 block – L3MBTL1 (human) inhibition | Q9Y468 | AlphaScreen L3MBTL1–H3K9me1 peptide binding | Potency, µM (series often up to 57.1 µM), inactives show top-dose activity, negative = inhibition, actives largely listed as inhibitors | hit rate 0.66% among 230,000 | AID 485360; note: % is set by controls: 0 for no effect and ±100 for the full control effect; nearly all actives have a fitted effect of over 60% in size
Target sequence (Q9Y468 whole entry, looked up): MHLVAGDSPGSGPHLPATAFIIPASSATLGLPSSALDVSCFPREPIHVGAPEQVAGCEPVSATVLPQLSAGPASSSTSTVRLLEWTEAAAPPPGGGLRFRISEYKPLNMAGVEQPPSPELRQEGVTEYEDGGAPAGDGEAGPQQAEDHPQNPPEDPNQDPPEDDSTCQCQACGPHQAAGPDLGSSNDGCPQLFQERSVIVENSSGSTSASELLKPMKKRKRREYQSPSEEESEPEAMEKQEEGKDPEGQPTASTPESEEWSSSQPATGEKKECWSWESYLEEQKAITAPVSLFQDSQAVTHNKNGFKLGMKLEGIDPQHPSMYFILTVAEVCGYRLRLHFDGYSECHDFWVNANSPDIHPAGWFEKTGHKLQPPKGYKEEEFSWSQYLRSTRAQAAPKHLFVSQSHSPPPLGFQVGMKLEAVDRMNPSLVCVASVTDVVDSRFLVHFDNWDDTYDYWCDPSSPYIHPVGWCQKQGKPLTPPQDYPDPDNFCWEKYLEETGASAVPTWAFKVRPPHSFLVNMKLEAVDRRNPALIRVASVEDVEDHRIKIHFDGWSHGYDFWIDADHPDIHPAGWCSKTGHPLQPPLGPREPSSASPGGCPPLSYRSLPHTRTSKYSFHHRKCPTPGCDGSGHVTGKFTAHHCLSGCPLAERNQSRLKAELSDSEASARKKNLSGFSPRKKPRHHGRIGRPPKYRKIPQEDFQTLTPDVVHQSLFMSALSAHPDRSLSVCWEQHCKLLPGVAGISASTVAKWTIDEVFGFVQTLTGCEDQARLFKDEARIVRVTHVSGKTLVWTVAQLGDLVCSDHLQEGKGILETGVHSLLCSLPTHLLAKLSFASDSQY
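AlphaScreen proximity signal between nickel-chelate acceptor and streptavidin donor beads (final 10 ug/mL) reports binding of 50 nM L3MBTL1 to 75 nM biotin-H3 K9me1 peptide; complex incubated with compounds 30 min at room temperature; cefsulodin titration as control.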
G9a inh – inhibitors of human histone lysine methyltransferase G9a; G9a H3K9 monomethylation, AlphaScreen, 2 h; AID 504332; Q96KQ7; hit rate 8.8% among 350,000; Potency, µM (series often up to 102 µM), for inactives: top-dose activity, negative = inhibition, hits mostly inhibitors; note: % is set by controls: 0 for no effect and ±100 for the full control effect; nearly all actives have a fitted effect of over 75% in size
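AlphaScreen read-out: biotin-H3K9 peptide (500 nM) methylation by 20 nM enzyme with 20 uM SAM, 2 h at room temperature after 15 min compound preincubation; anti-monomethyl H3K9 antibody plus donor/acceptor beads, 10 min dark.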
BAZ2B inh – inhibitors of human BAZ2B bromodomain | AID 504333 | Q9UIF8 | AlphaScreen BAZ2B-H3K14Ac peptide displacement | Potency, µM (top dose mostly 114 µM), for the others: at the highest dose activity change, negative = inhibition, hits mostly inhibitors | hit rate 4.4% among 360,000; note: % is set by controls: 0 for no effect and ±100 for the full control effect; nearly all actives have a fitted effect of over 60% in size
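Inhibition is scored as reduced AlphaScreen emission. The BAZ2B/b-H3(5-23)K14Ac complex (50 nM each) in PBS pH 7.4, 0.01% Tween-20 meets compound (up to 110 uM) for 30 min at RT before bead addition.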
Starred values were filed as active, the others as inactive; ? = inconclusive; / = no result shown; ! = repeats disagree; [ ] = another dose, or the depositor's remark. Calls come from the whole dose curve; as a rule, active = well fitted inhibition curve with a large enough effect; inconclusive = small, poorly fitted or top-dose-only effect; inactive = no such curve, though single readings can be large or run the other way. Potency is the fitted concentration of half-maximal effect.

SMILES	JMJD2A Tudor	HP1b chromo inh	L3MBTL1 block	G9a inh	BAZ2B inh
Cc1[nH]n(C)c(=O)c1[N+](=O)[O-]	-20.1%	16.9%	13.3%	?	-2.4%
Oc1ccccc1C=NCCN1CCN(CCN=Cc2ccccc2O)C1c1ccccc1O (stereo not given)	22.4µM*	13.2%[57 µM]	/	/	/
CCCn1c(N2CCN(CC(=O)c3c[nH]c4ccccc34)CC2)nc2c1c(=O)[nH]c(=O)n2C	44.7µM*	13.6%	0.1%	?	17.3%
CCC(/C=C1\Sc2ccc(OC)cc2N1CCO)=C\c1sc2ccc(OC)cc2[n+]1CCO	22.4µM*	39.8µM*	?	11.2µM*	12.6µM*
Cc1nn(Cc2ccc(Cl)c(Cl)c2)c(C)c1NC(=O)c1cc(-c2ccco2)on1	-15.1%	30.5%	-20.9%	15.8µM*	-24.0%
Cc1ccc(C(=O)C(c2ccccc2)N2Cc3ccccc3C2=N)cc1 (stereo not given)	28.2µM*	?	?	11.2µM*	31.6µM*
O=C(CN1CCN(c2ccc(Cl)cc2)CC1)Nc1ccc(F)cc1	-19.3%	30.7%	-11.0%	-1.3%[12.7 µM]	-11.7%
Cc1ccc(S(=O)Cc2nc(-c3ccc(C(=O)NCc4cccc(C)c4)cc3)oc2C)cc1 (stereo not given)	1.0%	40.0%	/	?	-0.2%
CC(=NNC(=S)Nc1cccc(C)c1)c1ccccn1	50.1µM*	?	/	/	/
CC1(C)CC2(C)Nc3ccccc3N2C(=S)N1 (stereo not given)	-14.3%	15.7%	1.0%	5.6%[59 µM]	-9.0%
CCc1ccc(NC(=O)C(=O)NCCc2sc(-c3ccc(C)cc3)nc2C)cc1	-21.3%	12.6%[57 µM]	/	8.5%[59 µM]	5.3%
Cc1ccc(CCNS(=O)(=O)c2ccc3c(c2)C(C(C)C)C(=O)N3)cc1 (stereo not given)	-22.3%	60.1%	/	-1.3%[59 µM]	49.7%[57.1 µM]
Cc1ccccc1OCc1nnc(SCC(=O)O)n1-c1ccccc1	-11.2%	24.2%	9.3%[2.29 µM]	8.6%[0.501 µM]	-26.7%
COC(=O)c1ccc(NC(=O)CCS(=O)(=O)c2ccc(Br)cc2)cc1	-27.9%	-21.2%	/	56.2µM*!	56.2µM*!
COc1cccc(NC(=S)N(CCCN2CCCC2)Cc2cccn2Cc2ccc(Cl)cc2)c1	44.7µM*	?	/	39.8µM*	-37.7%
O=S(=O)(NCc1ccccc1)c1ccc(Cl)cc1	-3.8%[57.1 µM]	72.1%	/	13.9%	-2.1%
Cn1c(SCC(=O)N2CCCc3ccccc32)ncc(C(=O)Nc2ccccc2)c1=O	0.0%	57.1%	/	1.8%[59 µM]	3.1%
COC(=O)c1ccc(CC(=O)c2c(C)cc(O)cc2O)o1	?	13.4%	?	44.7µM*	?
Cc1csc(NC(=O)CSc2nncn2C)n1	1.8%	34.3%	4.3%	34.7%[59 µM]	10.6%
Cc1[nH]c(=O)c(C#N)cc1-c1ccc2nccn2c1	/	/	/	12.6µM*	/
COc1ccc(NC(=O)c2ccco2)cc1NC(=O)COc1ccccc1Cl	-3.8%	30.2%	/	26.0%[59 µM]	1.3%
COC(=O)c1ccc(NC(=O)c2c(NCc3ccc(C)o3)sc3c2CCCC3)cc1	?	-11.3%	/	?	-28.8%
Cc1nc2cc(NCc3ccccc3O)ccc2n1Cc1ccccc1	31.6µM*	?	-14.8%	/	20µM*
CCOc1cc(/C=N/NC(=O)CNc2cccc(C)c2)ccc1OC(=O)c1ccccc1	?	-3.2%	-7.0%	6.3%[12.7 µM]	?
C#CCOCCOCCOCCNc1nc(N2CCN(C(=O)[C@H]([C@@H](C)CC)n3cc([C@@H](N)CO)nn3)CC2)nc(N2CCN(C(=O)[C@H]([C@@H](C)CC)n3cc([C@@H](N)Cc4ccc(O)cc4)nn3)CC2)n1	50.1µM*	2.1%	-23.2%	-4.0%[12.7 µM]	28.2µM*
COc1ccc2ccccc2c1/C=N/Nc1ccc(Cl)c(C(=O)O)c1	-24.3%	?	/	44.7µM*	?
O=S(=O)(c1ccccc1)c1nc(-c2ccccc2)oc1N1CCCC1	79.4µM*	5.9%	-16.5%[2.29 µM]	5.1%	-4.5%
Cc1cccc(NC(=S)NC(NC(=O)c2ccco2)C(Cl)(Cl)Cl)c1 (stereo not given)	-2.8%	30.3%	/	14.1µM*	-28.0%
